From PubChem BioAssay
Sampled rows, rich in hits. Any-hit rate of the full collection: about 5.2%.
PLK1 PBD block: qHTS for Inhibitors of PLK1-PDB (polo-like kinase 1 - polo-box domain): Primary Screen; Serine/threonine-protein kinase PLK1 (Homo sapiens), P53350; Plk1 PBD binding of FITC phosphopeptide, fluorescence polarization; Potency, µM, without a hit: max response, negative = inhibition, usual class: inhibitors; hit rate 2.8% among 360,000; note: series mostly up to about 57 µM; nearly all actives have a fitted effect of over 65% in size
Target sequence (P53350 whole entry, looked up, the tested form may be a part): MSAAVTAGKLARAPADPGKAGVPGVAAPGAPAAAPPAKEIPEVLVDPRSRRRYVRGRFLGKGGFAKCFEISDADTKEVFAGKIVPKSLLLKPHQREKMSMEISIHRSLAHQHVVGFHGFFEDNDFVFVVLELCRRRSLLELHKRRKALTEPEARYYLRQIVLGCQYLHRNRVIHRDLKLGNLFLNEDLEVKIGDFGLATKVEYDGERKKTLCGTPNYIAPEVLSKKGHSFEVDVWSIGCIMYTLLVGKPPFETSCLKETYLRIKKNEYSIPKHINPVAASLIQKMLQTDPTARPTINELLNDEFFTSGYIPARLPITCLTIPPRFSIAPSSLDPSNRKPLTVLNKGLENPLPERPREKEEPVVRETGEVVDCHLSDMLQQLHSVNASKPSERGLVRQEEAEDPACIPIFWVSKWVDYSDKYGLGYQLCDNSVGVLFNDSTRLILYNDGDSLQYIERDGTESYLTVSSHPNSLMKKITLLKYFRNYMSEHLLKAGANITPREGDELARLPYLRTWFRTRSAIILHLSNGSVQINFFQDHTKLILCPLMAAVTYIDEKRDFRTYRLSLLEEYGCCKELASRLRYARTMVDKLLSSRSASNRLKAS
VDR inh: Inhibitors of the vitamin D receptor (VDR): qHTS; Vitamin D3 receptor (Homo sapiens), P11473; VDR-SRC2-3 peptide fluorescence polarization, 2 h; Potency, µM, without a hit: max response, negative = inhibition, hits mostly inhibitors; hit rate 0.93% among 400,000
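Fluorescence polarization assay of small-molecule disruption of VDR binding to coregulator peptide SRC2-3. Compounds and controls pin-transferred, then read after 2 h incubation at ambient room temperature.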
mIDH1 inhibitor: qHTS for Inhibitors of mutant isocitrate dehydrogenase 1 (IDH1): qHTS; Isocitrate dehydrogenase [NADP] cytoplasmic (Homo sapiens), O75874; IDH1-R132H enzyme, NADPH consumption, diaphorase/resazurin fluorescence; Potency, µM (doses to about 76.6 µM), without a hit: top-dose activity change, negative = inhibition, actives largely listed as inhibitors; hit rate 0.093% among 390,000; AID 602179, 2012; note: nearly all actives have a fitted effect of over 65% in size
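IDH1-R132H (0.5 ug/mL dispensed) in pH 7.5 Tris buffer was preincubated 30 min with compound, then given a substrate mix of 0.016 mM NADPH and 2 mM alpha-KG for 80 min at room temperature; remaining NADPH was read by diaphorase/resazurin fluorescence.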
rTrxR1 inhibitor: qHTS Assay for Inhibitors of Mammalian Selenoprotein Thioredoxin Reductase 1 (TrxR1): qHTS; Thioredoxin reductase 1, cytoplasmic (Rattus norvegicus), O89049; recombinant rTrxR1, NADPH fluorescence consumption, selenite substrate; Potency, µM (highest dose often 114 µM), for the others: at the highest dose activity change, negative = inhibition, hits mostly inhibitors; hit rate 1% among 390,000; note: nearly all actives have a fitted effect of over 65% in size
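Rat TrxR1 (90 nM in the dispensed reagent) was pre-reduced with 400 uM NADPH for 5 min at room temperature, then incubated with compound for 15 min. After 400 uM selenite was added, NADPH fluorescence (Ex 340/Em 450 nm) was followed for 8 min.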
TrxR1 substrate: qHTS Assay for Substrates of Mammalian Selenoprotein Thioredoxin Reductase 1 (TrxR1): qHTS; purified TrxR1 substrate turnover, NADPH consumption readout; Thioredoxin reductase 1, cytoplasmic (Rattus norvegicus), O89049; Potency, µM (series often up to 114 µM), for the others: at the top dose activity change, negative = substrate turnover; hit rate 0.01% among 390,000; note: nearly all actives have a fitted effect of over 50% in size
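Rat TrxR1, dispensed at 90 nM, was prereduced with 400 uM NADPH (final) for 5 min at ~22 deg C, then incubated with compound 15 min before 400 uM selenite. A first-read NADPH fluorescence drop versus no-compound background flagged substrates.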
Sfp PPTase inh: qHTS Assay for Inhibitors of Bacillus subtilis Sfp phosphopantetheinyl transferase (PPTase). Biochemical Sfp PPTase activity, qHTS. 4'-phosphopantetheinyl transferase ffp (Bacillus subtilis), Q9F4F7. Potency, µM, for the others: largest response in the series, negative = inhibition, most hits filed as inhibitors. hit rate 3.5% among 310,000;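 note: the enzyme is Sfp with the accession as filed and its product quenches rhodamine fluorescence; 0% = enzyme reaction without inhibitor and -100% = no enzyme wells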
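Buffer: 50 mM Hepes-Na pH 7.6, 10 mM MgCl2, 0.01% Nonidet P-40, 0.01% BSA. Enzyme 15 nM, pre-exposed to compound 15 min; substrates then added and fluorescence change tracked over 30 min.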
* = called active by the depositor; ? = inconclusive; / = no result shown; [ ] = dose if it differs, or a comment. Calls come from the whole dose curve; as a rule, active = well fitted curve in the direction sought with a large enough effect; inconclusive = small, poorly fitted or top-dose-only effect, or another doubt; inactive = no such curve, though single readings can be large; an effect the other way counts as inactive or inconclusive. Unless noted, % is set by controls: 0 for no effect and ±100 for the full control effect; potency is the fitted concentration of half-maximal effect.

SMILES	PLK1 PBD block	VDR inh	mIDH1 inhibitor	rTrxR1 inhibitor	TrxR1 substrate	Sfp PPTase inh
Cc1ccccc1CN1C(=O)C(C)S/C1=N/N=C/c1ccco1 (stereo not drawn)	-5%	8%	3%	?	-1%	79µM*
COc1ccc(-c2noc(COc3cc(C)c(Br)c(C)c3)n2)cc1OC	/	-3%	13%	54%	5%	/
O=C(/C=C\c1ccccc1)c1ccccc1O	/	/	/	/	/	14%
CNc1cc(-c2cc(OC)ccc2OC)ncn1	-2%	/	/	/	/	/
CCOC(=O)C1Nc2ccc(Br)cc2C2C=CCC12 (stereo not drawn)	?	?	3%	32µM*	-2%	28µM*
O=S(=O)(c1ccccc1)N1CCC[C@@]2(CCN(c3ccccc3)C2)C1	/	32µM*	/	/	/	1%
COc1cccc(CNC(=O)C2CCN(C(=O)c3cnn(-c4ccccc4)c3-n3cccc3)CC2)c1	/	2%	0%	14%	2%	/
c1ccc(OCc2nn3c(-c4ccco4)nnc3s2)cc1	-11%	0%	3%	56µM*	1%	?
CC(C)CCN1C(=O)c2ccc(C(=O)Nc3ccc(Br)cc3C(=O)O)cc2C1=O	?	79µM*	-4%	24%	-8%	-7%
O=C(O)COc1ccc(C(=O)c2cccs2)c(Cl)c1Cl	/	-18%	/	/	/	14%
C/C=C1\COC(C(=O)NCCOCCO)(C(F)(F)F)C=C1C=C1CCCCC1 (stereo not drawn)	/	?	/	1.6µM*	5%	-4%
CCc1ccc(NC(=O)CN(c2ccc(Cl)cc2)S(=O)(=O)c2ccsc2C(=O)OC)cc1	/	2%	-16%	15%[57.1 µM]	4%[57.1 µM]	/
CC1(C)CC(=O)C2=C(C1)N(c1cccc(O)c1)C1=C(C2)C(=O)CC(C)(C)C1	-13%	-6%	2%	20%[57.1 µM]	15%	10µM*
CCCCCC1(C(=O)OCC)CC(CSC(=N)N)OC1=O (stereo not drawn)	30µM*	-20%	-5%	11%	0%	6%
COc1cc(OC)cc(C(=O)/C=C2\Sc3ccccc3N2C)c1	-24%	-8%	-12%	-8%[57.1 µM]	-7%[57.1 µM]	50µM*
O=C(COC(=O)c1ccc2c(c1)OCO2)NC1CCS(=O)(=O)C1 (stereo not drawn)	0%	-4%	0%	79µM*	11%	1%
O=C(NCc1ccc(Cl)cc1)c1cccnc1	24µM*	3%	-1%	-9%	11%[57.1 µM]	-2%
CN(C)C(=O)CCC(=O)N1CCCC(C(=O)c2ccc(C(F)(F)F)cc2)C1 (stereo not drawn)	-5%	7%	-1%	34%	13%	9%
O=C(CCl)N(c1ccccc1)C1CCCCC1	-7%	-11%	0%	3.2µM*	14%[57.1 µM]	6%
CN(C)c1ccc(/C=C/c2ccc3ncccc3c2)cc1	/	/	/	4%	39%	/
CC1(C(=O)NCc2ccccc2)CSCC(=O)N1Cc1cccs1 (stereo not drawn)	2%	/	/	/	/	/
CC(=O)c1ccc(-c2ccc(C(=O)Nc3nc(-c4ccccn4)cs3)o2)cc1	27µM*	-18%	13%	?	37%	/
COc1cc(CNC(=O)CCCC(=O)c2ccccc2)cc(OC)c1OC	24µM*	-29%	4%	19%	5%	11%
O=C(NC1CCN(Cc2ccccc2)CC1)c1cc(-c2ccccn2)nc2ccccc12	2%	-11%	-2%	9%	5%	10%
COC(=O)c1c(NC(=O)C2COc3ccccc3O2)sc2c1CCN(C(C)=O)C2 (stereo not drawn)	8%	11%	0%	-2%	-5%	-28%
SMILES	PLK1 PBD block	VDR inh	mIDH1 inhibitor	rTrxR1 inhibitor	TrxR1 substrate	Sfp PPTase inh
CCC(Oc1ccccc1)C(=O)Nc1ccccc1OCc1cc(=O)n2ccccc2n1 (stereo not drawn)	/	7%	-9%	7%[57.1 µM]	5%[57.1 µM]	/
NC(=O)c1c(NC(=O)CCCn2cnc([N+](=O)[O-])n2)sc2c1CCCC2	4.7µM*	45µM*	5%	-17%	-2%	7.9µM*
COc1ccc(-n2c(=O)c(-c3cccc(F)c3)nc3cncnc32)cc1	/	-8%	/	/	/	25%
O=S(=O)(NCCc1ccccc1)c1ccccc1Br	/	-4%	/	105%	-13%	1%
CCN1/C(=N\N)c2cccc3cccc1c23	-9%	-24%	5%	-17%	3%	35µM*
C=C(C(=O)O)c1ccc2ccccc2c1	/	/	/	5%	65%	/
Cc1ccc(NC(=O)CN(C)C(=O)Cn2ncc(Cl)c(Cl)c2=O)cc1	?	-6%	2%	71µM*	-9%	-9%
CCSc1nnc(-c2ccncc2)o1	1%	11%	-6%	7%	2%	8%
O=C(/C=C/c1cccs1)NC1CCCC1	-17%	1%	5%	24%	-2%	15%
CC(=O)Nc1ccc(Sc2ncnc3scc(-c4ccccc4)c23)cc1	6.7µM*	-18%	-8%	76%	5%	-14%
N#Cc1c(-c2cccc(Br)c2)cc(-c2ccco2)[nH]c1=O	13µM*	4%	0%	?	38%[57.1 µM]	?
CCCCOc1nc2ccccc2nc1C(C#N)C(=O)NC1CCCCC1 (stereo not drawn)	27µM*	-11%	0%	4%[57.1 µM]	3%[57.1 µM]	18%
COc1cccc(NC(=O)CSc2nnc(-c3ccco3)c(-c3ccco3)n2)c1	13µM*	89µM*	5%	7.1µM*	-5%	10µM*
CS/C(=N\S(=O)(=O)c1ccc(F)cc1)c1ccccc1	/	11%	/	7%	-2%	/
COc1ccc2cc(-c3nc4ccc(C(=O)O)cc4[nH]3)c(=O)oc2c1	/	0%	43%	10%[57.1 µM]	154%[57.1 µM]	/
